Compound activity from PubChem.
ClpP mod – qHTS Assay for Activators of ClpP | ATP-dependent Clp protease proteolytic subunit (Bacillus subtilis (strain 168)), P80244 | purified B. subtilis ClpP, FRET peptide cleavage, 20 min | Potency, µM (series often up to 57.5 µM), for inactives: top-dose activity change, negative = active | 340,000 tested, 1.9% active | AID 651965, 2013; active = well fitted falling curve with a large enough effect; inconclusive = small, poorly fitted or top-dose-only effect; inactive = no such curve, though single readings can be large or run the other way; note: potency is the fitted concentration of half-maximal effect; the source files actives as falling curves though it sought activators and does not explain the sign; nearly all actives have a fitted effect of over 65% in size
Target sequence (P80244 whole entry, looked up): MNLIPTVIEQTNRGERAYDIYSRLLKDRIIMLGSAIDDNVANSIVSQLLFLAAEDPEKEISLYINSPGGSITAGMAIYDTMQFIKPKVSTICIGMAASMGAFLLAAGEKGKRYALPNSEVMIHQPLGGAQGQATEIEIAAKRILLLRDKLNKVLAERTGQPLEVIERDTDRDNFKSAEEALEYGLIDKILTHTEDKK
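ClpP 10 microg/mL final, pH 8 Tris/KCl buffer with BSA, glycerol, Tween-20; compound pinned in; FRET-FV substrate; RT 20 min; Ex320/Em430; ΔFRET vs ADEP 5.8 microM, DMSO, no enzyme.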
uPA generation – inhibitors of cell surface uPA generation; AID 540303; 330,000 tested, 0.31% active; cell surface uPA generation assay, qHTS; Potency, µM (titrated, usually from 38.3 µM), inactives show top-dose activity change, negative = inhibition, usual class: inhibitors; active = well fitted inhibition curve with a large enough effect; inconclusive = small, poorly fitted or top-dose-only effect; inactive = no such curve, though single readings can be large or run the other way; tested in mouse RAW 264.7 cells; note: potency is the fitted concentration of half-maximal effect; % is set by controls: 0 for no effect and ±100 for the full control effect; nearly all actives have a fitted effect of over 55% in size
Sfp PPTase inh – inhibitors of Bacillus subtilis Sfp phosphopantetheinyl transferase; Potency, µM, without a hit: largest response in the series, negative = inhibition, actives largely listed as inhibitors; 310,000 tested, 3.5% active; Biochemical Sfp PPTase activity, qHTS; Q9F4F7;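 note: the enzyme is Sfp with the accession as filed and its product quenches rhodamine fluorescence; potency is the fitted concentration of half-maximal effect; 0% = enzyme reaction without inhibitor and -100% = no enzyme wells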
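With Hepes-Na pH 7.6 buffer containing 10 mM MgCl2, Sfp (15 nM) modified BHQ-2-YbbR (12.5 uM) using rhodamine-CoA (5 uM). Two reads 30 minutes apart at 525/598 nm yielded each well's rate.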
TCR activator – activates T cell receptor signaling. 330,000 tested, under 10 active. Potency, µM (highest dose often 9.22 µM), for the others: at the highest dose activation of IL-2 secretion, actives largely listed as activators. primary human leukocytes, anti-CD3, IL-2 HTRF, 48 h; note: % of control where 0% means no effect
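IL-2 produced over 48 hr by a-CD3 bead-stimulated primary human leukocytes exposed to compounds was detected with a homogeneous time-resolved FRET immunoassay, 665nm acceptor signal after 320nm excitation.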
* marks the source's active call; other numbers are inactive results; u = inconclusive; x = not tested or not shown; [ ] = dose if it differs, or a comment. Sampled rows, rich in hits. Any-hit rate of the full collection: about 4.2%. Unless noted, calls come from the whole dose curve; as a rule, active = well fitted curve in the direction sought with a large enough effect; inconclusive = small, poorly fitted or top-dose-only effect, or another doubt; inactive = no such curve, though single readings can be large; an effect the other way counts as inactive or inconclusive.

SMILES	ClpP mod	uPA generation	Sfp PPTase inh	TCR activator
C=CCNc1sc(C(=O)c2ccccc2)c(N)c1-c1nc2ccccc2s1	2.8%	4.5%	20µM*	-11.4%
N#C/C(=C\C=C\c1ccccc1[N+](=O)[O-])C(=O)NC1CCCCC1	x	-7.4%	-5.4%	-5.8%
Cc1ccc(Nc2nnns2)cc1C	-3.8%	-2.5%	22.4µM*	-1.0%
Cc1cc(NC(=O)NCc2ccccc2)c(=O)n(Cc2ccc(F)cc2)c1	x	1.3%	20.5%	-2.9%
CCCC(C)c1nnc(NC(=O)CN2C(=O)c3ccccc3C2=O)s1 (centres undefined)	2.7%	19.5%	44.7µM*	-4.3%
Cc1ccc(CN2CCN(CC(=O)NCc3ccccc3Cl)C2=O)cc1	-0.6%	x	x	x
Cc1cc(F)ccc1NC(=O)c1ccc(NS(=O)(=O)c2cccs2)cc1	-1.3%	x	x	x
Cc1ccc(-c2noc(CN(C3CCCCC3)S(=O)(=O)c3ccc(Cl)cc3)n2)cc1	1.0%	x	x	x
O=C1Nc2cc(C(=O)N3CCN(c4ccccc4F)CC3)ccc2NC1CSCc1ccccc1F (centres undefined)	x	x	56.2µM*	x
O=C1C=CC(=O)C2=C1C1c3ccccc3C2c2ccccc21	x	x	3.16µM*	x
CCN1/C(=C/C=C/C=C/C=C/c2sc3ccccc3[n+]2CC)Sc2ccccc21	-0.5%	u	50.1µM*	-0.2%
Cc1ccc(/C=C(\C#N)C(=O)Nc2ccc(Br)cc2)o1	1.2%	x	x	x
NS(=O)(=O)c1ccc(N/N=C/c2cn(-c3ccccc3)nc2-c2cccs2)c([N+](=O)[O-])c1	x	1.1%	3.2%	4.1%
Cc1ccc(-c2cc(C(=O)N3CC(C)OC(C)C3)c3ccccc3n2)o1 (centres undefined)	14.1µM*	-5.1%	x	-3.9%
Cc1ccc(-c2cc(C(=O)NN3CCOCC3)c3cc(Br)ccc3n2)o1	0.5%	0.2%	25.1µM*	x
CN(C)C(CNC(=O)c1cc(S(=O)(=O)N2CCOCC2)ccc1F)c1cccs1 (centres undefined)	-2.5%	10.1%	x	x
O=C(COc1ccccc1C(=O)Nc1ccccc1)NC1CCCCC1	1.1%	x	x	x
CCOC(=O)c1cc2c(=O)n3ccccc3nc2n(Cc2ccco2)c1=NC(=O)c1ccc(C)c(C)c1	3.8%	x	x	x
CCCCN(C(=O)NC(=O)Nc1nc2ccc(OC)cc2s1)S(C)(=O)=O	-7.5%	u	56.2µM*	0.4%
Cc1conc1NC(c1cccs1)c1ccc2cccnc2c1O (centres undefined)	x	x	50.1µM*	x
CCCNC(=O)COC(=O)/C=C/c1ccco1	1.6%	0.8%	u	-4.0%[46.1 µM]
O=C(NCc1cccc(C(F)(F)F)c1)C1C(=O)Nc2ccccc2C(=O)N1C1CCCC1 (centres undefined)	-12.6%	x	x	x
COc1ccc(C(=O)N2CCCC(CCC(=O)NCc3ccc(F)c(F)c3)C2)o1 (centres undefined)	x	-4.7%	56.2µM*	-13.3%
Cn1c(=O)c(C(=O)COC(=O)c2cc(-c3ccco3)nc3ccccc23)c(N)n(CC2CC2)c1=O	x	x	22.4µM*	x
N/C(=N\OC(=O)/C=C/c1ccccc1Cl)c1cccnc1	x	-1.3%	-4.4%	0.0%
SMILES	ClpP mod	uPA generation	Sfp PPTase inh	TCR activator
Cc1ccccc1N(CC(=O)NCCSCc1ccco1)S(C)(=O)=O	1.7%	-0.7%	20µM*	4.1%
COC(=O)C1=CN(CC2CCCO2)C=C(C(=O)OC)C1c1ccccc1C(F)(F)F (centres undefined)	31.6µM*	3.3%	2.9%	-0.3%
O=C(Cc1ccccc1[N+](=O)[O-])NCc1ccco1	x	-5.4%	50.1µM*	5.4%
Cc1c(C(=O)NC(=S)Nc2ccc(NC(=O)c3cccs3)cc2)oc2ccccc12	1.2%	0.8%	8.91µM*	0.2%
CC1=NN(c2cccc(C(=O)O)c2)C(=O)/C1=C\C=C/c1ccccc1	x	-15.7%	50.1µM*	0.7%
CCCCCOC(=O)Nc1nc(=O)n(C2O[C@H](C)[C@@H](O)[C@@H]2O)cc1F (some centres undefined)	x	x	12.6%	x
Cc1ccccc1NC(=O)CN1C(=O)C2C3CC(C(Br)C3Br)C2C1=O (centres undefined)	0.9%	6.7%	56.2µM*	-5.9%[46.1 µM]
Cc1nc(C)c(-c2csc(NCc3ccco3)n2)s1	-15.3%	-11.8%	-2.4%	-14.8%
O=C(C[n+]1cc(-c2ccc(Cl)c(Cl)c2)n2c1CCC2)N1c2ccccc2Sc2ccccc21	1.0%	4.3%	44.7µM*	-7.1%[46.1 µM]
CCN(CC)c1ccc(/C=N/NC(=O)CC(C)C)cc1	17.8µM*	0.4%	-4.5%	-18.0%
Cc1cc(C)n(-c2cccc(F)n2)n1	x	1.7%	2.7%	-4.8%
O=C(N/N=C\c1ccc(O)c([N+](=O)[O-])c1)c1ccccc1-n1cccc1	-3.0%	-2.9%	0.2%	1.4%[46.1 µM]
N#Cc1nc(-c2ccco2)oc1NCCc1ccccc1	28.2µM*	-8.1%	-6.4%	2.7%
COC(=O)/C=C/C(=O)N1CCN(c2ccccc2)CC1	1.6%	-11.5%	-7.4%	-2.3%[46.1 µM]
CC1=C(O)C(=O)C(C2=C(O)C(=O)C(C)=C(O)C2=O)=C(O)C1=O	1.8%	-7.1%	x	-3.9%
COc1ccc(OC)c(NC(=O)CSc2nncc(=O)n2N)c1	-3.0%	-0.9%	-18.8%	0.5%
Cc1cc(C(=O)O)ccc1-c1ccc(/C=C2\SC(=O)N(CC(=O)Nc3ccc4c(c3)OCO4)C2=O)o1	x	x	50.1µM*	x
C/C(CC(=O)NCc1ccc(F)cc1)=N\NC(N)=S	x	0.2%	56.2µM*	11.0%
Cc1ccnc(SCC(=O)c2ccc([N+](=O)[O-])cc2)n1	15.8µM*	2.6%	44.7µM*	-2.8%[46.1 µM]
CCN(CC)C(=O)Cc1c(O)c2ccccc2[nH]c1=O	3.5%	3.6%	-21.6%	11.5%
COc1ccc(N2C(=O)CC(NNc3ncc(Cl)cc3Cl)C2=O)cc1 (centres undefined)	x	2.6%	50.1µM*	-3.9%
CCOC(=O)c1c(-c2ccc(C)c(C)c2)csc1NC(=O)C1CC=CCC1C(=O)O (centres undefined)	-6.4%	-2.8%	-6.3%	7.5%
CCOc1cc(S(=O)(=O)N2CCC(Cc3ccccc3)CC2)c(OCC)cc1-n1cnnn1	14.1µM*	7.6%	-3.9%	-2.1%
COc1cc(C(=S)N2CCCC2)ccc1OCc1ccccc1	x	-3.5%	-1.7%	0.0%
O=C(COC(=O)Cn1cc(C(F)(F)F)ccc1=O)Nc1ccccc1	2.3%	-21.6%	x	4.2%
SMILES	ClpP mod	uPA generation	Sfp PPTase inh	TCR activator
NC(=O)c1ccsc1NC(=O)COC(=O)c1ccc([N+](=O)[O-])o1	0.4%	6.4%	x	5.8%
CCc1ccc(N2CC(C(=O)Nc3ccccc3N3CCCC3)CC2=O)cc1 (centres undefined)	-0.3%	x	x	x
CC(C)Oc1cccc(-c2cc(C(=O)NC(=S)N(C)c3ccccc3C(=O)O)c3ccccc3n2)c1	6.31µM*	-10.7%	-51.0%	-0.9%[46.1 µM]
Cc1ccccc1/C=N/NC(=O)c1cccnc1	-1.9%	-7.1%	24.2%	1.0%
CCOC(=O)c1sc(Nc2nc3cc4c(cc3s2)OCO4)cc1C	28.2µM*	-1.2%	-7.7%	-5.4%[46.1 µM]
Cc1ccc(C(=O)C(c2ccccc2)N2Cc3ccccc3C2=N)cc1 (centres undefined)	3.16µM*	-16.1%	u	1.3%[46.1 µM]
CC(=O)OC1C=C[C@@H](OC(C)=O)C1 (some centres undefined)	x	x	-13.7%	x
CCN(CC)c1ccc(/C=N/NC(=O)c2ccc(O)cc2)cc1	x	x	-4.2%	x
